# Compounds without any hit were thinned out: in the full panel of roughly 79,000, 15% have a hit. A number with no mark means an inactive call. The source made the active and inactive calls. No stated cut-off is given here; in the data, active means growth inhibition above about 70%; inactive means the rest.
# Assay: NCI Yeast Anticancer Drug Screen. Data for the sgs1 mgt1 strain (AID 161);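 further: 0% = growth of cultures given vehicle only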
# Details: S. cerevisiae sgs1 mgt1 strain, at 50.0 µM, active compounds read high
# Procedure, shortened: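 This yeast growth screen uses a strain with defined DNA-repair lesions; compound-treated growth is compared with vehicle-treated growth.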
row,SMILES,growth inhibition
1,O=C(O)C1C(C2c3ccc(O)cc3Oc3cc(O)ccc32)C2(Cl)C(Cl)=C(Cl)C1(Cl)C2(Cl)Cl (stereo not given),96.8% (active)
2,C1=CC2=CC=CC3c4nc5ccc6ccccc6c5nc4C(=C1)C23 (stereo not given),-0.9%
3,O=C1c2c(c3c4ccccc4[nH]c3c3[nH]c4ccccc4c23)C(=O)N1Cc1ccccc1,4.95%
4,CC(C)(CC1(C)NC(=O)NC1=O)OCc1ccccc1 (stereo not given),-14.8%
5,NC(=O)N/N=C/c1cccc([N+](=O)[O-])c1,-5.9%
6,O=C(CN=C(CN(c1ccccc1)c1ccccc1)Oc1c(Cl)cc(Cl)cc1Cl)N1c2ccccc2Sc2ccccc21,36.5%
7,N#C/C(=C\N1CC(=O)NC1=S)c1nc2ccccc2s1,-6.05%
8,CC1=C(c2cc(C(=O)Nc3cc(C)ccc3C)nc(N)n2)Sc2ccccc2N1,-25.8%
9,CC(=O)OC/C=C(C)/C=C/C=C(C)/C=C/C1=C(C)CCCC1(C)C,-20.3%
10,CCN(C(=S)Nc1cccc2ccccc12)c1ccccc1,11.7%
11,Cc1ccc(C)c2c1CCc1cc3ccccc3nc1-2,11.8%
12,CN=Cc1c(O)ccc2ccccc12.[Cu+2],1.7%
13,Cc1[nH]c(C)c2ccc(=O)ccc12,-16.6%
14,O=C1C2C(Cl)C(Cl)C(Cl)C(Cl)C2C(=O)N1NC1CCC([N+](=O)[O-])CC1[N+](=O)[O-] (stereo not given),-18.5%
15,CC(=O)NC1C(OC(C)C(=O)NC(C(=O)NC(CCC(=O)NCCCNC2c3ccccc3Nc3cccc([N+](=O)[O-])c32)C(N)=O)C(C)C)C(O)C(CO)OC1(C)OCc1ccccc1 (stereo not given),4.3%
16,CCSc1n[nH]c(=O)nc1SC,-3.9%
17,CC(C)CCOC(=O)C1C(=O)CC(c2ccccc2)C1c1ccccc1 (stereo not given),-6.35%
18,CCCOC(=O)COc1ccccc1,-4.3%
19,Cn1c(-c2ccc(/C=N/N=C(N)N)cc2)c[n+]2ccccc12,4%
20,CC1(C)CCCCC1/C=C/C(CC(O)(C(F)(F)F)C(F)(F)F)=N\Nc1ccc([N+](=O)[O-])cc1[N+](=O)[O-] (stereo not given),4.65%

row,SMILES,growth inhibition
1,CCOC(=O)Nc1ccc(Cl)cc1Cl,-4.7%
2,COC(=O)COc1ccccc1[N+](=O)[O-],0.6%
3,CCCCOB(OCCCC)Oc1c(C(C)(C)C)cccc1C(C)(C)C,-4.7%
4,N#CCCN(CCC#N)c1nc(-c2ccccc2)nc(N(CCC#N)CCC#N)n1,-1.75%
5,COC1OC(=O)c2cccc3cccc1c23 (stereo not given),-8.2%
6,CC(O)C(=O)OCCOCCOC(=O)C(C)O (stereo not given),10.8%
7,Cc1ccc(S(=O)(=O)OC(c2ccccc2)C(F)(F)F)cc1 (stereo not given),-7.2%
8,COc1cccc(C[n+]2cc([O-])on2)c1,-3.3%
9,COc1ccc(-c2cc(-c3ccccc3)c(-c3ccccc3)nn2)cc1CN1CCOCC1,-17.1%
10,CC(C)C[C@H](NC(=O)[C@H](CCc1ccccc1)NC(=O)c1ccc2ccccc2n1)B(O)O,55.5%
11,Cc1ccc(C)c(OC(=O)NC2CCCCC2)c1,-15.1%
12,CC(O)C(O)C(O)C(=O)C=O (stereo not given),6.1%
13,O=c1[nH]c(Nc2ccccc2)nc2c1ncn2CC(O)CSCCO (stereo not given),26.7%
14,Cc1cc2ccccc2c[n+]1CC(=O)CC([O-])(C(F)(F)F)C(F)(F)F,-5.65%
15,O=[N+]([O-])c1ccc(CCCc2ccc([N+](=O)[O-])cc2)cc1,58.9%
16,CCOc1ccc(/C=C(\NC(=O)c2ccccc2)C(=O)Nc2ccccc2)cc1OC,-4.45%
17,O=C(NC1COB(c2cccc([N+](=O)[O-])c2)OC1c1ccc([N+](=O)[O-])cc1)C(Cl)Cl (stereo not given),5.65%
18,c1ccc2c(c1)CCc1cc3cc4c(nc3nc1-2)-c1ccccc1CC4,-14.1%
19,CCOC(=O)c1ccc2c3c(ccc([N+](=O)[O-])c13)CC2,-14%
20,Brc1ccccc1-c1nnc(-c2cccc3ccccc23)o1,-15.3%

# Assay: NCI Yeast Anticancer Drug Screen. Data for the cln2 rad14 strain (AID 165);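 further: 0% = growth equal to vehicle treated cultures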
# Details: S. cerevisiae cln2 rad14 strain, at 50.0 µM, active compounds read high
# Procedure, shortened: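 Yeast strain cln2 rad14, bearing defects in cell cycle control and DNA repair, serves as the test system; values reflect growth inhibition compared with vehicle.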
row,SMILES,growth inhibition
1,O=C(O)C1C(C2c3ccc(O)cc3Oc3cc(O)ccc32)C2(Cl)C(Cl)=C(Cl)C1(Cl)C2(Cl)Cl (stereo not given),69.2%
2,C1=CC2=CC=CC3c4nc5ccc6ccccc6c5nc4C(=C1)C23 (stereo not given),4.25%
3,O=C1c2c(c3c4ccccc4[nH]c3c3[nH]c4ccccc4c23)C(=O)N1Cc1ccccc1,-6.6%
4,CC(C)(CC1(C)NC(=O)NC1=O)OCc1ccccc1 (stereo not given),-24.2%
5,NC(=O)N/N=C/c1cccc([N+](=O)[O-])c1,-32.5%
6,O=C(CN=C(CN(c1ccccc1)c1ccccc1)Oc1c(Cl)cc(Cl)cc1Cl)N1c2ccccc2Sc2ccccc21,-36.2%
7,N#C/C(=C\N1CC(=O)NC1=S)c1nc2ccccc2s1,23.3%
8,CC1=C(c2cc(C(=O)Nc3cc(C)ccc3C)nc(N)n2)Sc2ccccc2N1,-18.1%
9,CC(=O)OC/C=C(C)/C=C/C=C(C)/C=C/C1=C(C)CCCC1(C)C,-2.25%
10,CCN(C(=S)Nc1cccc2ccccc12)c1ccccc1,2.4%
11,Cc1ccc(C)c2c1CCc1cc3ccccc3nc1-2,7.9%
12,CN=Cc1c(O)ccc2ccccc12.[Cu+2],6.45%
13,Cc1[nH]c(C)c2ccc(=O)ccc12,-58.2%
14,O=C1C2C(Cl)C(Cl)C(Cl)C(Cl)C2C(=O)N1NC1CCC([N+](=O)[O-])CC1[N+](=O)[O-] (stereo not given),17.4%
15,CC(=O)NC1C(OC(C)C(=O)NC(C(=O)NC(CCC(=O)NCCCNC2c3ccccc3Nc3cccc([N+](=O)[O-])c32)C(N)=O)C(C)C)C(O)C(CO)OC1(C)OCc1ccccc1 (stereo not given),13.4%
16,CCSc1n[nH]c(=O)nc1SC,-67%
17,CC(C)CCOC(=O)C1C(=O)CC(c2ccccc2)C1c1ccccc1 (stereo not given),-0.15%
18,CCCOC(=O)COc1ccccc1,-45%
19,Cn1c(-c2ccc(/C=N/N=C(N)N)cc2)c[n+]2ccccc12,0.8%
20,CC1(C)CCCCC1/C=C/C(CC(O)(C(F)(F)F)C(F)(F)F)=N\Nc1ccc([N+](=O)[O-])cc1[N+](=O)[O-] (stereo not given),18.1%

row,SMILES,growth inhibition
1,CCOC(=O)Nc1ccc(Cl)cc1Cl,-16.7%
2,COC(=O)COc1ccccc1[N+](=O)[O-],3.7%
3,CCCCOB(OCCCC)Oc1c(C(C)(C)C)cccc1C(C)(C)C,9.8%
4,N#CCCN(CCC#N)c1nc(-c2ccccc2)nc(N(CCC#N)CCC#N)n1,0.9%
5,COC1OC(=O)c2cccc3cccc1c23 (stereo not given),-7.5%
6,CC(O)C(=O)OCCOCCOC(=O)C(C)O (stereo not given),-11.8%
7,Cc1ccc(S(=O)(=O)OC(c2ccccc2)C(F)(F)F)cc1 (stereo not given),6.9%
8,COc1cccc(C[n+]2cc([O-])on2)c1,-27.5%
9,COc1ccc(-c2cc(-c3ccccc3)c(-c3ccccc3)nn2)cc1CN1CCOCC1,10.7%
10,CC(C)C[C@H](NC(=O)[C@H](CCc1ccccc1)NC(=O)c1ccc2ccccc2n1)B(O)O,73.8% (active)
11,Cc1ccc(C)c(OC(=O)NC2CCCCC2)c1,-57.6%
12,CC(O)C(O)C(O)C(=O)C=O (stereo not given),14.2%
13,O=c1[nH]c(Nc2ccccc2)nc2c1ncn2CC(O)CSCCO (stereo not given),8.45%
14,Cc1cc2ccccc2c[n+]1CC(=O)CC([O-])(C(F)(F)F)C(F)(F)F,4.1%
15,O=[N+]([O-])c1ccc(CCCc2ccc([N+](=O)[O-])cc2)cc1,-41.2%
16,CCOc1ccc(/C=C(\NC(=O)c2ccccc2)C(=O)Nc2ccccc2)cc1OC,-25.6%
17,O=C(NC1COB(c2cccc([N+](=O)[O-])c2)OC1c1ccc([N+](=O)[O-])cc1)C(Cl)Cl (stereo not given),-23.9%
18,c1ccc2c(c1)CCc1cc3cc4c(nc3nc1-2)-c1ccccc1CC4,-9.4%
19,CCOC(=O)c1ccc2c3c(ccc([N+](=O)[O-])c13)CC2,-1.9%
20,Brc1ccccc1-c1nnc(-c2cccc3ccccc23)o1,-10.8%
